In PubChem BioAssay AID1053173 (Broad Institute, 2014):
In all, about 1,500 compounds went through this assay and about 390 (26%) were called active. The rule behind the calls is not given here. Only a sample is shown. Potency and affinity values are given separately.

Each compound was assayed against Histone-lysine N-methyltransferase NSD2 (Homo sapiens) (UniProt O96028) (assay: blockers of NSD2 H4 peptide methylation – biochemical, AlphaScreen, cherry-picked samples, dose response (AID 1053173;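 note: 0% = neutral control wells and -100% = positive control wells on each plate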)). Settings: 120 min; series mostly up to 10 µM; activity change, negative = inhibition: at the top concentration.
Histone-lysine N-methyltransferase NSD2 (Homo sapiens), sequence (O96028 whole entry, looked up): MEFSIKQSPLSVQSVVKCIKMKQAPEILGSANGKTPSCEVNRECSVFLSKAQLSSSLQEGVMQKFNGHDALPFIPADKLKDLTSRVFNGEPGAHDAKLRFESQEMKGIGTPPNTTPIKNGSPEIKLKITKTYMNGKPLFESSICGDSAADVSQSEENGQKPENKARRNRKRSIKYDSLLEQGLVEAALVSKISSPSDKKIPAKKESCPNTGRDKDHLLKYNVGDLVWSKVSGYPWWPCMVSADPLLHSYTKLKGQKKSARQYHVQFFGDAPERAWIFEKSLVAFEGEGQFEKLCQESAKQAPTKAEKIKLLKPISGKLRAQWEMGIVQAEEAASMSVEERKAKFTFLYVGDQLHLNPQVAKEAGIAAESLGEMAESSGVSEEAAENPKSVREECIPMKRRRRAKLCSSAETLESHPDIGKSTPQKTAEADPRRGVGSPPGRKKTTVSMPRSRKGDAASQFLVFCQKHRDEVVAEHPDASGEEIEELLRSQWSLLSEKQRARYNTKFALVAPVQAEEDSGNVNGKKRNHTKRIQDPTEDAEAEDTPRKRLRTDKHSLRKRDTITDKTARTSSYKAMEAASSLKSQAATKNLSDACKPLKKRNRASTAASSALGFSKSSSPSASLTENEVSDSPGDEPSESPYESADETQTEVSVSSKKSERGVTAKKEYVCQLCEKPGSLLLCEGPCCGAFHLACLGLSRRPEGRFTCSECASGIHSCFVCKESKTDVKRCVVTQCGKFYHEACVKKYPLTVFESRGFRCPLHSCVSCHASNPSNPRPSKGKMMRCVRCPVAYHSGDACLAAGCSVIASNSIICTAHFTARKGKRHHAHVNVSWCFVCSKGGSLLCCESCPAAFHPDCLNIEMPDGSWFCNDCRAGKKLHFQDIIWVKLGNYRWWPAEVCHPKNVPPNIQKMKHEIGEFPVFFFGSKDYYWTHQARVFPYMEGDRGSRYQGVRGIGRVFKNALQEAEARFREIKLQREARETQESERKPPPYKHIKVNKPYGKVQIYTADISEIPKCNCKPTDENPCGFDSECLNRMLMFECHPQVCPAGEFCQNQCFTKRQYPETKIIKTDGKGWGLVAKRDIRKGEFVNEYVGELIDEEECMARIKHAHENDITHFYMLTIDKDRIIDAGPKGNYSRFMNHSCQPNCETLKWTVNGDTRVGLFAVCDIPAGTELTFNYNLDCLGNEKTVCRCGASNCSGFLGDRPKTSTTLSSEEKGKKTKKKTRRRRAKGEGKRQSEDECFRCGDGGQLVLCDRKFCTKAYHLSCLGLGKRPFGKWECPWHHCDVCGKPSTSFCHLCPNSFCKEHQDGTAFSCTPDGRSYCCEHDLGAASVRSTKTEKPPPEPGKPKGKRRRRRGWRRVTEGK

Activity change, negative = inhibition, inactive:
O=C(CC1C(=O)N(c2ccccc2)C(=S)N1c1ccccc1)c1ccc(Br)cc1 (configuration not stated) -0.56%
CCn1c(O)c(/C=N/n2cnnc2)sc1=S 0.542%
CCOc1ccc(-c2nnc(SCc3nc4ccccc4[nH]3)n2N)cc1 -2.78%
CCOC(=O)C(Oc1ccc2c(-c3ccc(OC)cc3)cc(=O)oc2c1C)c1ccccc1 (configuration not stated) -0.617%
CCOC(=O)c1c(C#N)c(SCC(=O)Nc2ccc(OC)cc2)nc2c1CN(CC)CC2 -3.26%
COc1ccc(OCCSc2nnc(CCNC(=O)c3ccc(Cl)c(Cl)c3)n2C)cc1 1.83%
COc1cccc(CN2C(=O)C(C)N(C(=O)c3c(F)cccc3F)c3ccccc32)c1 (configuration not stated) -4.93%
CN1CCN(c2ccc(S(=O)(=O)N3CCOCC3)cc2NC(=O)COc2ccc(F)cc2Cl)CC1 -1.77%
COc1ccc(C2C(C(=O)/C=C/c3ccco3)=C(O)C(=O)N2CCN2CCOCC2)cc1OC (configuration not stated) 2.35%
COc1ccc(CCNC(=O)Nc2ccc3c(c2)c(=O)n(C)n3CC=C(C)C)cc1OC 1.5%
CCc1nnc(NC(=O)c2ccc(COc3ccccc3)o2)s1 0.577%
CCc1nnc(NC(=O)c2ccc3ccccc3n2)s1 -0.466%
CCC1(c2ccc(F)cc2)NC(=O)N(CC(=O)N(CCC#N)c2ccccc2)C1=O (configuration not stated) -0.318%
Cc1ccc(S(=O)(=O)N(C)C)cc1NC(=O)/C=C/c1cccs1 1.54%
CC1(C)Cc2sc3c(=O)[nH]c(=S)[nH]c3c2CO1 1.02%
CCOc1ccc(N2CC(C(=O)NCCc3c[nH]c4ccc(OC)cc34)CC2=O)cc1 (configuration not stated) 0.809%
Cc1ccc(NC(=O)Cn2nnc(C(=O)NCc3ccccc3)c2N)cc1C -0.362%
Cc1cc(C(=O)COC(=O)c2ccc([N+](=O)[O-])o2)c(C)n1CC1CCCO1 (configuration not stated) -9.09%
COc1ccc(C(c2c(C)[nH]n(-c3ccccc3)c2=O)c2c(C)[nH]n(-c3ccccc3)c2=O)cc1OC -9%
COCCN(C(=O)CCC(=O)Nc1ccccn1)C(C(=O)NC(C)C)c1ccc(C)cc1 (configuration not stated) -2.62%
C/C(CC(=O)Nc1ccccn1)=N\NC(=O)C(=O)Nc1cccc(Cl)c1C -0.689%
Cc1[nH]n(-c2ccccc2)c(=O)c1C(C[N+](=O)[O-])c1ccc(F)cc1 (configuration not stated) 1.48%
Cc1ccc(C(C[N+](=O)[O-])c2c(C)[nH]n(-c3ccccc3)c2=O)cc1 (configuration not stated) -2.59%
CCN(CC)C(=O)COC(=O)C1=NN(c2cc(C)ccc2C)C(=O)CC1 -3.17%
COC(=O)CCCC(=O)NC1CC(C)(C)Cc2c1cnn2-c1ccc(C)cc1 (configuration not stated) -0.494%
C=CCn1c(SCC(=O)N2CCN(c3ccccc3)CC2)nnc1-c1ccco1 -4.63%
C=CCn1c(SCc2ccc(C#N)cc2)nnc1-c1ccc(C)cc1 -2.38%
Cc1cccc(-c2nnc(SCC(=O)c3ccc(O)cc3O)n2C)c1 0.938%
CN(C)c1cccc2c1c(NC(=O)Nc1ccccc1)nn2C -5.26%
O=C(c1ccc2c(c1)OCO2)C1CCCN(Cc2ccc3cccc(F)c3n2)C1 (configuration not stated) -1.24%
CCNc1ccccc(C(=O)/C=C/c2ccc3c(c2)OCO3)c1=O -2.99%
CC(Cc1c[nH]c2ccccc12)C(=O)NCc1ccco1 (configuration not stated) -7.92%
CCOC(=O)N1CCN(C2=Nc3cccc4cccc2c34)CC1 0.355%
CSc1ncccc1C(=O)Nc1nc2c(C)cccc2s1 4.37%
Nc1ncnc(NCc2ccccc2)c1[N+](=O)[O-] 0.484%
COc1ccc(COc2ncnc3ccc(Br)cc23)cc1F 1.25%
COc1ccc(CCNC(=O)C2CCN(C(=O)c3ccccc3C)CC2)cc1 0.092%
Cc1cccc(N(CC(=O)NC(C)(C)C)C(=O)CS(=O)CC(=O)Nc2ccc3c(c2)OCO3)c1 (configuration not stated) 0.013%
CC(=O)N1CCN(Cc2nc3cc(NC(=O)Cn4nc(C)c5ccccc5c4=O)ccc3n2C)CC1 1.58%
[O-][n+]1cccc2c(Br)cc(Br)c(O)c21 -3.88%
OC(COc1ccc2ccccc2c1Cl)CN1CCOCC1 (configuration not stated) -1.1%
CCCCN(CC)CCNC(=O)CN(C)S(=O)(=O)c1ccc2c(c1)c(=O)n(C)c(=O)n2C -9.9%
Cc1ccc(C(=O)Nc2ccc(CC(=O)O)cc2)o1 -1.83%
CCCc1cc(Nc2ccccc2C)n2ncnc2n1 6.66%
N#Cc1c(SCC(=O)OCc2ccccc2)nsc1SCC(=O)OCc1ccccc1 -2.54%
Cc1cc(Cl)ccc1OCCCC(=O)N1CCOCC1 1.3%
CCN(CC)Cc1c(O)c(Cl)cc2c(C)cc(=O)oc12 -7.42%
O=S(=O)(c1ccc(-c2nnco2)cc1)N1CCCCC1 -4.33%
O=C(CSc1nnc2ccccn12)NNC(=O)c1ccc([N+](=O)[O-])cc1 -0.222%
O=C(c1ccc(N2CCOCC2)c([N+](=O)[O-])c1)N1CCN(Cc2ccccc2)CC1 -3.51%
O=C1CC(N2CCOCC2)=NN1c1ccc([N+](=O)[O-])cc1 -2.73%
c1cc(-c2ccoc2)n2ccnc2c1 -3.71%
CCN1C(=O)c2ccccc2S(=O)(=O)c2ccc(C(=O)NC(C)C)cc21 -0.906%
CC1CN(Cc2c(O)ccc3c(=O)c(-c4ccccc4Cl)coc23)CC(C)O1 (configuration not stated) 0.635%
CCCCN1C(=O)C(=Nc2cccc3cnccc23)c2ccccc21 -3.19%
CN(C)CCNc1nc(-c2ccco2)c2c(c1C#N)CC(C)(C)OC2 -1.66%
COc1ccc(C2CC(c3ccc(Cl)cc3)=NN2C(C)=O)cc1 (configuration not stated) -1.06%
Cc1ccnc(N2CCC(C(=O)NC3CCCCCC3)CC2)n1 -2.18%
NC(=O)c1[nH]cnc1N=NN(CCO)Cc1ccccc1 0.49%
CC(Oc1ccc(Cl)cc1Cl)C(=O)NC(Cc1ccccc1)C(=O)O (configuration not stated) 4.79%
O=C(NCc1cccnc1)c1ccc2c(c1)OCO2 -4.15%
CS(=O)(=O)N(CC(=O)NCc1ccc2c(c1)OCO2)c1cccc(Cl)c1 0.858%
C=CCOc1ccc(NC(=O)C2CC(=O)N(C(C)C)C2)cc1 (configuration not stated) -0.242%
Oc1ccc(NCc2cccc(OCc3ccc(F)cc3)c2)cc1 -5.89%
Oc1cccc(C=NCc2ccccc2)c1 1.51%
Cc1cccc(C(=O)NCC(=O)OCc2nnc(-c3ccccc3)o2)c1 0.7%
COc1ccccc1NC(=O)C(C)OC(=O)CCNS(=O)(=O)c1cccc(C(F)(F)F)c1 (configuration not stated) 1.15%
O=C(NCc1ccco1)c1nc(-c2ccccc2)n(-c2ccccc2)n1 -2.2%
CCOc1cc(N2CCOCC2)c(OCC)cc1NC(C)C(=O)N1CCN(CC)CC1 (configuration not stated) -1.64%
CCCC(=O)c1ccc(O)cc1O 0.614%
Cc1nc(COC(=O)c2cc(O)c3ccccc3c2O)cs1 -1.16%
COCCN1CC(=O)N2C(c3cccc(C)c3)c3[nH]c4ccccc4c3C[C@H]2C1=O (some centres not stated) -2.11%
COc1ccc(C2CC(=O)c3c(C)nc(N4CCN(c5ccccc5)CC4)nc3C2)cc1 (configuration not stated) 0.827%
CCOCCCNC(=O)Cn1cc2c(n1)-c1c(oc(C(=O)N3CCCC3)c1C)CC2 0.254%
O=C(NC1CCCC1)c1cc(-c2ccc(Cl)cc2Cl)on1 -3.59%
CC1CN(C(=O)COC(=O)/C=C/c2ccccc2)CC(C)O1 (configuration not stated) -1.51%
Cc1cccc(OCCn2c(=S)[nH]c3ccccc32)c1 -3.36%
Cc1cccc(Nc2nc(NCc3ccco3)nc(N)c2[N+](=O)[O-])c1 -4.37%
CC1=CCC2C(=O)N(c3cccc(C(=O)N(C)C4CCCCC4)c3)C(=O)C2C1 (configuration not stated) 0.384%
CCN(CC)CCOc1ccc(C=NNc2nc3c([nH]2)c(=O)n(C)c(=O)n3C)cc1 -11.9%
COc1ccc(CNC(=O)c2nnn(-c3cccc(C(F)(F)F)c3)c2N)cc1 4.73%
CC(=O)Nc1ccc(C(=O)OCC(=O)/C(C#N)=C(\C)N)cc1 -2.9%
O=C(Nc1nccs1)c1ccc2nccnc2c1 -5.53%
CC1CCCCC1NC(=O)COC(=O)c1ccc2c(=O)n3c(nc2c1)CCC3 (configuration not stated) -1.1%
Cc1ccc(NC(=O)CCN2CCN(C/C=C/c3ccccc3)CC2)cc1C -7.29%
CCCCOc1ccc(-c2ncc(N)cn2)cc1 7.56%
O=C(O)CC1S/C(=N/N=C/c2ccc(-c3ccc(Cl)cc3[N+](=O)[O-])o2)NC1=O (configuration not stated) -8.04%
COc1ccccc1OCC(=O)Nc1ccccc1C(=O)N1CCCC1 -4.11%
COc1ccccc1NC(=O)c1ccc(-n2cccn2)nc1 -1.08%
CC12CC3(C)CC(C)(C1)CC(C(=O)NC1=NCCS1)(C2)C3 2.75%
Cc1oc(-c2cccs2)nc1CN1CCN(C2CCCC2)C(CCO)C1 (configuration not stated) -3.19%
COC(=O)c1nn(C)c(=O)[nH]c1=O 1.85%
CC(=O)c1c(C)[nH]c(C(=O)CSc2nnc(-c3ccco3)n2Cc2ccccc2)c1C 3.53%
CC1=NN(c2ccc(S(=O)(=O)O)cc2Cl)C(=O)C1 4.11%
CCCCN(C)C(=O)C1CCN(Cc2cccc(OCc3ccccc3)c2)CC1 -1.82%
O=C(NCc1ccc(F)cc1)C1CCCN1S(=O)(=O)c1ccccc1C(F)(F)F (configuration not stated) 4.09%
CCN1CCCC1CNC(=O)c1ccc2c(c1)N(Cc1cccc(Cl)c1)C(=O)c1ccccc1S2(=O)=O (configuration not stated) -7.05%
COC(=O)c1sc(S(=O)(=O)Nc2ccc(C)c(C)c2)c(C(=O)OC)c1C -4.84%
COc1cc2c(oc(=O)c3cc(C)cc(OC)c32)c2c(C3OC(C)C(O)C(C)(O)C3O)ccc(O)c12 (configuration not stated) -1.96%
COc1cccc(C2c3c(oc4ccccc4c3=O)C(=O)N2CCCN(C)C)c1OC (configuration not stated) -0.912%
Cc1[nH][nH]c(=O)c1C(c1ccc2c(c1)OCO2)c1c(C)[nH][nH]c1=O -2.41%
Cc1cccc(C)c1NC(=S)N(CCCN1CCN(C)CC1)Cc1cccs1 -1.78%
O=C(Cc1ccc(Br)cc1)Nc1ncc([N+](=O)[O-])s1 -2.73%
O=C(COC(=O)c1ccc([N+](=O)[O-])s1)Nc1ccccc1 -2.69%
Cc1ccc2[nH]c3c(c2c1)CN(C(=O)CN(C)CC1OCCO1)CC3 -1.22%
CN1CCCCCC1=Nc1ccc([N+](=O)[O-])cc1 -6.03%
N#Cc1ccc(CSc2ncccn2)cc1 -3.28%
